# FBPA Giardia inh: blocks Giardia fructose-bisphosphate aldolase activity. purified Giardia FBPA. Potency, µM (top dose mostly 59.6 µM), for the others: at the highest dose activity, negative = inhibition, most hits filed as inhibitors. 290,000 tested, 0.71% active; also: potency is read from the fitted curve at half-maximal effect; % is scaled to controls: 0 for no effect and ±100 for the full control effect; nearly all actives have a fitted effect of over 55% in size
# Target sequence (A8B2U2 whole entry, looked up): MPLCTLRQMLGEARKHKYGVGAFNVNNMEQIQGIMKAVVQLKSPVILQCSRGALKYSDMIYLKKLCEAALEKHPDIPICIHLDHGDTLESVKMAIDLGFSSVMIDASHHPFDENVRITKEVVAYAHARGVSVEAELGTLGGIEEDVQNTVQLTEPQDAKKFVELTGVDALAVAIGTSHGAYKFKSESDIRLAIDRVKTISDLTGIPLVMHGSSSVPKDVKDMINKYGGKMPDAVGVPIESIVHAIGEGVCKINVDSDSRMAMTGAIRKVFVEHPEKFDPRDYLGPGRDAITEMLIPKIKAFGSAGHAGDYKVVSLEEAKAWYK
#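 Giardia FBPA (40 nM reagent) was preincubated 10 min at RT with compound (up to 57.5 uM final), then substrate plus GAPDH/TPI/NAD/arsenate coupling system with diaphorase/resazurin was added; resorufin fluorescence (525/598 nm) was read after 20 min.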
# NS1 inh: influenza NS1 inhibition; Potency, µM (doses to about 46.1 µM), for inactives: at the highest dose activity, positive = more growth; 270,000 tested, 0.4% active; AID 2326; calls by dose curve; also: potency is read from the fitted curve at half-maximal effect; actives are rising curves; nearly all actives have a fitted effect of over 50% in size
#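 Recovery from NS1-induced slow growth read by OD600 in budding yeast switched to galactose assay medium (pH 6.0, -URA) at 1:100 dilution. Compound 23 nl per well; the matching strain lacking NS1 serves as control.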
# Shiga inhibitor: blocks Shiga toxin action in Vero cells. Vero cells, Shiga toxin protein synthesis inhibition reporter. inhibition, % at 38.7 µM. 290,000 tested, 9.2% active. AID 2315; in the data active = inhibition mostly above about 28%, no sharp cut-off; inactive = mostly below about 43%; also: 0% is about no effect
# CHX counter: counter-screen for Shiga toxin inhibitors: cycloheximide protein synthesis inhibition; AID 2314; cell reporter, cycloheximide protein synthesis inhibition counterscreen; max response, %; 300,000 tested, 12% active; in the data active = max response mostly above about 13%, no sharp cut-off; inactive = mostly below about 14%; also: read at 38.3 µM for the half of the compounds with a filed dose; 0% is about no effect
# Pf growth 48h: inhibits P. falciparum growth in the first generation, 48 h. P. falciparum luciferase growth in erythrocytes, 48 h. Potency, µM (doses to about 28.7 µM), for inactives: at the highest dose activity change, negative = inhibition, hits mostly inhibitors. 310,000 tested, 5.9% active; also: potency is read from the fitted curve at half-maximal effect; % is scaled to controls: 0 for no effect and ±100 for the full control effect
#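 Luciferase-expressing P. falciparum in infected erythrocytes (2% hematocrit, 0.1% parasitemia final) in RPMI 1640/0.5% Albumax were exposed to compound for 48 hours at 37 C, 5% CO2; growth read as luminescence.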
# Pf growth 96h: inhibits malaria parasite growth, 96 h; P. falciparum luciferase reporter growth, 96 h; Potency, µM (titrated, usually from 28.7 µM), for inactives: at the top dose activity change, negative = inhibition, actives largely listed as inhibitors; 320,000 tested, 6.9% active; also: potency is read from the fitted curve at half-maximal effect; % is scaled to controls: 0 for no effect and ±100 for the full control effect
#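 Plates of compound plus infected erythrocytes (2% hematocrit, 0.05% parasitemia final) incubate 96 hours, 37 C, 5% CO2. Detection reagent added; reduced luminescence from the parasites' luciferase reporter flags inhibition.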
# * hit, by the source's call; i = inactive; ? = inconclusive; . = no result given; [ ] = another dose, or the depositor's remark. In the library only some 21% were active in any assay of this set; here they are far more common. Unless noted, calls follow the shape of the dose curve; as a rule, active = well fitted curve in the direction sought with a large enough effect; inconclusive = small, poorly fitted or top-dose-only effect, or another doubt; inactive = no such curve, though single readings can be large; an effect the other way counts as inactive or inconclusive.
SMILES,FBPA Giardia inh,NS1 inh,Shiga inhibitor,CHX counter,Pf growth 48h,Pf growth 96h
COCCN(C(=O)c1snc(C(N)=O)c1N)C(C(=O)NC1CCCCC1)c1ccc(N(C)C)cc1 (configuration not stated),13.6%,-19.8%,7.0,7.5,?,7.2%
COc1ccc(C(=O)[C@@H]2CC[C@](C)(C(=O)O)C2(C)C)cc1,.,.,.,.,-5.5%,70.1%
CCNC(=O)COc1ccc(/C=N/NC(=O)c2cccnc2)cc1OC,3.8%,5.2%,9.4,5.8,-6.2%,-15.9%[5.75 µM]
CCOC(=O)N1CCN(C(=O)CCNS(=O)(=O)c2ccc3c(c2)c(=O)n(C)c(=O)n3C)CC1,0.4%,.,1.6,-4.4,-16.8%,14.6%
N#CCCN(C(=O)COC(=O)C1CCN(S(=O)(=O)c2cccs2)CC1)c1ccccc1,2.5%,.,17.8,-2.1,-5.6%,-4.4%
Nc1nc2c(c(=O)[nH]1)CN(Cc1ccccc1)CC2,.,.,.,.,-28.6%,9.7%
Cc1cccc2sc(NC(=O)C3CCCN(S(=O)(=O)c4cccc5nonc45)C3)nc12 (configuration not stated),-0.3%,7.3%,7.4,-1.8,11.7µM*,?
COCCNc1nc(C)nc2c1nc(-c1ccccc1)n2CCCN1CCCCC1C (configuration not stated),5.6%,.,.,.,.,.
COc1ccc(N2CCN(CNC(=O)c3ccccc3)CC2)cc1,3.0%,8.2%,-6.3,2.3,14.6%,15.4%
COc1ccc(-c2cc(C(=O)N3CC4(C)CC3CC(C)(C)C4)no2)cc1 (configuration not stated),-2.5%,-50.5%,-11.0,-6.0,.,?
COc1ccc(C(C)=O)cc1Cn1nc(C)c([N+](=O)[O-])c1C,-0.7%,.,4.2,0.7,18.5µM*,?
CCc1ccc(S(=O)(=O)/N=C2\C=CC(=O)c3ccccc32)cc1,7.06µM*,.,-7.8,1.0,2.33µM*,?
CCN(CC)CCN1C(=O)C(=O)/C(=C(/O)c2c(C)[nH]c(C(=O)OC)c2C)C1c1ccc(C)o1 (configuration not stated),-27.8%,0.0%,2.6,15.6,30.4%,53.6%
CC(C)Cn1c(N)c(C(=O)COC(=O)C2Cc3ccccc3CN2S(C)(=O)=O)c(=O)n(C)c1=O (configuration not stated),.,.,.,.,11.7µM*,?
CCc1ccc2oc(C(=O)NCCc3ccc(S(N)(=O)=O)cc3)cc(=O)c2c1,0.1%,-1.0%,-8.9,-2.5,.,?
CC(CNC(=S)Nc1cc(F)cc(F)c1)CSc1ccc(Cl)cc1 (configuration not stated),-8.1%,-4.4%,31.7,-3.9,0.0%,?
Cc1cccc(-c2cc3nc(C)cc(C)n3n2)c1,-11.5%,-6.6%,74.8*,48.6*,123.6%,0.0%
COc1ccccc1C(=O)NCC(=O)NCCc1ccc(Cl)cc1,1.9%,8.7%,7.1,-2.7,0.8%,-1.6%
CC1CN(C(=O)/C=C/c2ccc(SC(F)F)cc2)CC(C)O1 (configuration not stated),-3.7%,-2.6%,1.1,6.5,-22.4%,-15.2%
Cc1cccc(C)c1NC(=O)CNC(=O)CN1C(=O)NC2(CCc3ccccc32)C1=O (configuration not stated),.,.,.,.,0.6%,10.8%
Cc1ccsc1C(=O)NNC(=O)C1CCCCC1C(=O)O (configuration not stated),4.1%,8.0%,65.5*,30.9*,330.5%,106.7%
COc1ccccc1N1C(=O)NC(=O)/C(=C/c2ccc3c4c(cccc24)CC3)C1=O,?,?,33.2,17.5*,3.9%,-20.4%
CC(=O)c1ccc(-c2cccs2)s1,3.6%,.,35.7*,23.8*,50.2%,22.2%
O=C(COc1ccccc1Cl)NCCc1ccc2c(c1)OCCO2,-0.8%,2.1%,57.5*,42.5*,55.2%,10.8%
CC(=O)c1cccc(N(CC(=O)NC2CCCCC2)C(=O)CNC(=O)c2cccs2)c1,10.8%,12.2%,-8.4,-0.3,-7.1%,13.0%
SMILES,FBPA Giardia inh,NS1 inh,Shiga inhibitor,CHX counter,Pf growth 48h,Pf growth 96h
Cc1c(C(=O)C(=O)NCc2ccco2)c2ccccc2n1C,-5.2%,.,-7.8,-2.8,-11.7%,27.9%
COc1cn(-c2ccccc2)nc1C(=O)NCc1ccc(C)cc1,9.9%,-80.8%,31.6,8.7,?,8.28µM*
CCCS(=O)(=O)NCCc1csc(-c2ccc(OC)c(OC)c2)n1,3.6%,-6.9%,-7.3,-2.6,-4.6%,1.2%
CCN1CCN(C(=O)c2ccc(Cl)c(S(=O)(=O)N(C)c3ccccc3)c2)CC1,.,.,.,.,-7.7%,?
Cc1ccc(C)c(NC(=S)NNC(=O)c2csc3c2CCCC3)c1,6.0%,-5.6%,-17.6,-0.4,5.8%,.
COc1ccc2c3c1O[C@H]1[C@@H](O)C=C[C@H]4C(C2)NCCC341 (some centres not stated),.,.,.,.,-12.3%,0.169µM*
COc1ccc2c(C)nc(Nc3nc(C)c(C)c(=O)[nH]3)nc2c1,-6.2%,-3.2%,25.0,47.6*,89.1%,?
O=C(O)CCc1ccc(-c2ccccc2)n1-c1cccc(O)c1,16.1%,10.7%,54.3*,22.7*,16.2%,1.5%
O=C(NCc1ccco1)c1ccc2c(c1)N(Cc1ccccc1)CCS2,-1.2%,-11.7%,18.3,8.0,?,?
Cc1ccc(C(=O)Nc2cc3c(cc2Cl)OCCCO3)cc1,-3.8%,-13.6%,64.5*,49.8*,99.4%,143.0%
c1ccc(Cc2ccc(OCCn3cncn3)cc2)cc1,0.1%,-2.5%,-4.9,-1.9,-4.3%,.
CN(C)c1ccc(-c2cncnc2NCCc2cnc[nH]2)cc1,-10.8%,.,.,.,.,.
CCOc1ccc(CCNC(=O)CN2CCN(Cc3ccccc3F)C2=O)cc1OCC,-4.3%,1.1%,-3.8,-3.2,?,1.47µM*
COC(=O)c1ccc(C2C(C#N)=C(N)Oc3cc(N)ccc32)cc1 (configuration not stated),-9.4%,9.1%,-15.1,1.7,-21.0%,11.7µM*
O=C(NCc1ccc(F)cc1)C1CCN(S(=O)(=O)c2ccc(Cl)cc2)CC1,9.1%,-7.6%,-5.2,0.6,3.7µM*,-22.7%
N#CC1=C(SCC(=O)c2ccccc2)NC2=C(C(=O)CCC2)C1c1ccco1 (configuration not stated),-12.8%,19.9%,71.7*,65.8*,?,81.7%
O=C(CC(=O)Nc1ccc(Cl)cc1Cl)Nc1ccc(Cl)cc1Cl,-10.5%,0.7%,4.5,-3.1,6.4%,15.1%
COc1ccc(-c2nn(CCC(=O)O)cc2/C=C/C(=O)O)cc1[N+](=O)[O-],5.6%,6.6%,-9.0,-0.2,4.5%,68.6%
